17 compounds from PubChem BioAssay (NCATS) can be followed below.

Test [1] in a line: qHTS profiling for inhibitors of Plasmodium falciparum proliferation (AID 504749). Further: nearly all actives have a fitted effect of over 60% in size.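 On activity, negative = inhibition: 0% = DMSO vehicle and full inhibition = artemisinin control.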 The settings on record: P. falciparum in erythrocytes, SYBR Green DNA, 72 h. In a few lines: (§1)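 Parasite proliferation within erythrocytes, 72 h exposure. Endpoint: SYBR Green I fluorescence after overnight lysis at room temperature. Controls: 0.29 uM artemisinin, DMSO.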
The subject of test [2] is 3D7. The test is described as above. Conditions: P. falciparum in erythrocytes, SYBR Green DNA, 72 h; series mostly up to 28.7 µM. The method, boiled down:
as §1

Test [3] deals with 7G8. The description is as above. The settings on record: P. falciparum in erythrocytes, SYBR Green DNA, 72 h; series mostly up to 28.7 µM. In a few lines: as §1
The test system of test [4] is AA1029. Described as above. The settings on record: P. falciparum in erythrocytes, SYBR Green DNA, 72 h; series mostly up to 28.7 µM. The method, boiled down: as §1
The test system of test [5] is AS120. The description is as above. The settings on record: P. falciparum in erythrocytes, SYBR Green DNA, 72 h; series mostly up to 28.7 µM. The method, boiled down: as §1
The subject of test [6] is ATS189. The test is described as above. Conditions: P. falciparum in erythrocytes, SYBR Green DNA, 72 h; series mostly up to 28.7 µM. The method, boiled down:
as §1

Test [7] concerns ATS95. The test is described as above. The settings on record: P. falciparum in erythrocytes, SYBR Green DNA, 72 h; series mostly up to 28.7 µM. In a few lines: as §1
Test [8] has as its system C2A. The test is described as above. The settings on record: P. falciparum in erythrocytes, SYBR Green DNA, 72 h; series mostly up to 28.7 µM. The method, boiled down: as §1
The test system of test [9] is CP185. Described as above. The settings on record: P. falciparum in erythrocytes, SYBR Green DNA, 72 h; series mostly up to 28.7 µM. In a few lines:
as §1

Test [10] deals with CP191. Described as above. Conditions: P. falciparum in erythrocytes, SYBR Green DNA, 72 h; series mostly up to 28.7 µM. In a few lines:
as §1

The subject of test [11] is CP192. The test is described as above. The settings on record: P. falciparum in erythrocytes, SYBR Green DNA, 72 h; series mostly up to 28.7 µM. The method, boiled down: as §1
Test [12] relates to CP194. The test is described as above. Conditions: P. falciparum in erythrocytes, SYBR Green DNA, 72 h; series mostly up to 28.7 µM. The method, boiled down: as §1
For test [13], the system named is CP201. Described as above. Conditions: P. falciparum in erythrocytes, SYBR Green DNA, 72 h; series mostly up to 28.7 µM. The method, boiled down: as §1
[14] abbreviates: at 28.7 µM (top of the series), parasite line A.
Where [15] appears, read: at 28.7 µM (top of the series), parasite line B.

Records with an inconclusive call do not appear. Unmarked numbers belong to inactive results. The source made the active and inactive calls. The call rests on the fitted dose curve; in most records, active means well fitted inhibition curve with a large enough effect; inconclusive means small, poorly fitted or top-dose-only effect; inactive means flat fitted curve, though single readings scatter.
Potency means the concentration at half of the fitted maximal effect.

Turning to `CCCCCl`, the activity, negative = inhibition is 1.32% in test [1] (setting [14]) and 10.6% in test [1] (setting [15]). Besides, the Potency result in [2], in [3], in test [4], in [5], in test [6] and in [7] was “inactive” throughout. Moreover, the Potency result in [8], in test [9], in [10], in test [11], in [12] and in test [13] was “inactive” each time.

Regarding `c1csc(C2(N3CCCCC3)CCCCC2)c1`, the activity, negative = inhibition in test [1] (setting [14]) is -2.88%; in [1] (setting [15]), 1.73%. For the same compound, the Potency entry in [2], in test [3], in [4], in test [5], in [6] and in [7] was “inactive” in each case. The Potency result in test [8], in [9], in test [10], in test [11], in [12] and in test [13] was “inactive” throughout.

As for `CC(C)Nc1ccc(Nc2ccccc2)cc1`, the Potency in test [1] (parasite line A) was 3.16 µM (active); in test [1] (parasite line B), 5.01 µM (active); in test [2] it was 6.31 µM (active); in [3], 8.91 µM (active); in [4], 7.08 µM (active); in [5] it was 11.2 µM (active). Besides, the Potency is 5.62 µM (active) in test [6]; 7.94 µM (active) in test [7]; 8.91 µM (active) in test [8]; 8.91 µM (active) in [9]; 4.47 µM (active) in test [10]; 5.36 µM (active) in test [11]. Also, the Potency in test [12] is 3.38 µM (active); in test [13], 4.78 µM (active).

Turning to `O=S(=O)(O)c1cc(O)ccc1O`, the activity, negative = inhibition in test [1] (at 12.8 µM (top of the series), parasite line A) was 3.73%; in test [1] (at 12.8 µM (top of the series), parasite line B), -1.7%. Moreover, the Potency entry in test [2], in [3], in test [4], in test [5], in test [6] and in test [7] was “inactive” each time. In addition, the Potency entry in test [8], in test [9], in test [10], in test [11], in test [12] and in test [13] was “inactive” in each case.

For `ClC(Cl)(Cl)Cl`, the activity, negative = inhibition in test [1] (setting [14]) was 12.6%; in test [1] (setting [15]), 5.77%. The Potency entry in test [2], in test [3], in test [4], in test [5], in [6] and in test [7] was “inactive” throughout. Further, the Potency entry in [8], in test [9], in test [10], in test [11], in test [12] and in test [13] was “inactive” each time.

`O=C1CCCCC1CN1CCCCC1` (configuration not stated): the activity, negative = inhibition is 6.14% in [1] (setting [14]) and 5.73% in [1] (setting [15]). Moreover, the Potency entry in test [2], in [3], in test [4], in test [5], in test [6] and in test [7] was “inactive” throughout. In addition, the Potency result in [8], in [9], in test [10], in test [11], in test [12] and in test [13] was “inactive” throughout.

In the case of `Cc1sc2ccccc2c1CC1=NCCN1`, the activity, negative = inhibition was 5.82% in test [1] (setting [14]) and -2.48% in test [1] (setting [15]). Further, the Potency result in test [2], in test [4], in test [5], in test [6], in test [7] and in [8] was “inactive” throughout. Also, the Potency result in test [9], in test [11], in test [12] and in test [13] was “inactive” in each case. Besides, the Potency in test [3] was 10 µM (active).

Regarding `ClC1C(Cl)C(Cl)C(Cl)C(Cl)C1Cl` (configuration not stated), the results for the activity, negative = inhibition in test [1] (setting [14]) and in [1] (setting [15]) were 10.1% and 13.2%, respectively. Further, the Potency result in test [2], in [3], in [4], in test [5], in test [6] and in test [7] was “inactive” in each case. In addition, the Potency entry in [8], in test [9], in test [10], in test [11], in [12] and in test [13] was “inactive” throughout.

On to `O=c1[nH]cc(N(CCCl)CCCl)c(=O)[nH]1`, for which the activity, negative = inhibition in [1] (setting [14]) is -0.577%; in [1] (setting [15]), -4.63%. The Potency result in test [2], in [3], in test [4], in test [5], in test [6] and in test [7] was “inactive” each time. In addition, the Potency result in [8], in test [9], in test [10], in test [11], in [12] and in [13] was “inactive” throughout.

`N#CC(C#N)=Cc1cc(O)c(O)c(O)c1`: the Potency in test [1] (parasite line A) was 11.2 µM (active); in test [1] (parasite line B) it was 11.2 µM (active); in [2], 10 µM (active); in test [3] it was 4.47 µM (active); in test [4], 12.6 µM (active); in [5], 8.91 µM (active). Also, the Potency in [8] was 10 µM (active); in test [9] it was 8.91 µM (active); in [11], 13.5 µM (active); in [12], 15.1 µM (active).

Consider `O=C(CS(=O)C(c1ccccc1)c1ccccc1)NO` (configuration not stated), for which the activity, negative = inhibition in test [1] (setting [14]) is -13.7%; in [1] (setting [15]) it was 0.0253%. In addition, the Potency entry in [2], in test [3], in test [4], in [5], in test [6] and in test [7] was “inactive” in each case. The Potency result in [8], in test [9], in test [10], in [11], in test [12] and in test [13] was “inactive” in each case.

Turning to `ClCC1CO1` (configuration not stated), the activity, negative = inhibition was 2.63% in test [1] (setting [14]) and -1.12% in test [1] (setting [15]). Also, the Potency entry in [2], in test [3], in [4], in test [5], in [6] and in test [7] was “inactive” each time. Further, the Potency entry in [8], in test [9], in test [10], in test [11], in [12] and in [13] was “inactive” throughout.

Turning to `CC[N+](C)(CC)CCOC(=O)C(O)(c1ccccc1)c1ccccc1`, the activity, negative = inhibition in [1] (setting [14]) was 5.27%; in [1] (setting [15]) it was 8.78%. For the same compound, the Potency entry in test [2], in test [3], in test [4], in test [5], in [6] and in [7] was “inactive” in each case. Further, the Potency result in [8], in test [9], in test [10], in test [11], in test [12] and in test [13] was “inactive” throughout.

On to `CCOc1ccc2c3c1O[C@H]1[C@@H](O)C=C[C@H]4[C@@H](C2)N(C)CC[C@@]341`, for which the activity, negative = inhibition was 0.925% in test [1] (setting [14]) and -4.11% in [1] (setting [15]). Moreover, the Potency result in test [2], in test [3], in test [4], in test [5], in [6] and in [7] was “inactive” throughout. Further, the Potency entry in test [8], in test [9], in test [10], in test [11] and in [13] was “inactive” each time.

On to `COC([CH2][Hg])CNC(=O)c1ccccc1OCC(=O)O` (configuration not stated), for which the activity, negative = inhibition in test [1] (setting [14]) is 6.16%; in [1] (setting [15]) it was 2.49%. The Potency result in test [2], in test [3], in test [4], in [5], in [6] and in test [7] was “inactive” each time. Also, the Potency entry in test [8], in test [9], in [10], in [11], in [12] and in test [13] was “inactive” throughout.

Consider `COCC(C)N(C(=O)CCl)c1c(C)csc1C` (configuration not stated), for which the values for the activity, negative = inhibition in [1] (setting [14]) and in test [1] (setting [15]) were 7.86% and -2.46%, respectively. Also, the Potency entry in [2], in test [3], in test [4], in test [5], in [6] and in [7] was “inactive” throughout. In addition, the Potency result in test [8], in test [9], in [10], in [11], in test [12] and in test [13] was “inactive” each time.

Take `O=C(NCNC(=O)NC1C(=O)NC(=O)N1CO)NC1C(=O)NC(=O)N1CO` (configuration not stated): the figures for the activity, negative = inhibition in test [1] (setting [14]) and in [1] (setting [15]) were 15.1% and 8.84%, respectively. The Potency entry in test [2], in test [3], in [4], in test [5], in test [6] and in test [7] was “inactive” each time. The Potency result in [8], in [9], in test [10], in [11], in test [12] and in test [13] was “inactive” each time.
